# Measurements reported in PubChem BioAssay (NCATS).
# Inconclusive results are not listed. Where a call stands in place of a potency, no number is given. Activity calls are given as the source filed them. The call rests on the fitted dose curve; in most records, active means well fitted curve in the direction sought with a large enough effect; inconclusive means small, poorly fitted or top-dose-only effect, or another doubt; inactive means no such curve, though single readings can be large; an effect the other way counts as inactive or inconclusive.
# Key:
# [1] = Quantitative High-Throughput drug screen in 47 multiple myeloma cell lines against the NCATS MIPE library collection: KMS12PE_JCRB cell viability assay (AID 1918972); further: nearly all actives have a fitted effect of over 30% in size; further: potency means the concentration at half of the fitted maximal effect
# How it was run: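 CellTiter-Glo ATP luminescence gave viability after 48 h compound treatment at 37C of 500 multiple myeloma cells per well. Normalisation used DMSO-only wells as 100% and media-only wells as 0% viability; primary qHTS of approved and investigational drugs.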
# [2] = Quantitative High-Throughput drug screen in 47 multiple myeloma cell lines against the NCATS MIPE library collection: KMS20_JCRB cell viability assay (AID 1918973); further: nearly all actives have a fitted effect of over 45% in size; further: potency means the concentration at half of the fitted maximal effect
# How it was run: (§1)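 Myeloma cells (500 per well) were exposed to MIPE 4.0 compounds by pin transfer and incubated 48 hours at 37C, 5% CO2. Viability was read as ATP by CellTiter-Glo luminescence, normalised to DMSO (100%) and media-only (0%) wells.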
# [3] = Quantitative High-Throughput drug screen in 47 multiple myeloma cell lines against the NCATS MIPE library collection: NCIH929_DSMZ cell viability assay (AID 1918978); further: nearly all actives have a fitted effect of over 35% in size; further: potency means the concentration at half of the fitted maximal effect
# How it was run: (§2)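 ATP-based CellTiter-Glo luminescence after 48 h drug exposure (37 °C, 5% CO2) of 500 myeloma cells per well. DMSO-only wells set 100% viability, media-only wells 0%; MIPE 4.0 library added by pin tool.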
# [4] = Quantitative High-Throughput drug screen in 47 multiple myeloma cell lines against the NCATS MIPE library collection: MMM1_PLB cell viability assay (AID 1918976); further: potency means the concentration at half of the fitted maximal effect; nearly all actives have a fitted effect of over 35% in size
# How it was run: as §2
# [5] = Quantitative High-Throughput drug screen in 47 multiple myeloma cell lines against the NCATS MIPE library collection: MOLP8_DSMZ cell viability assay (AID 1918977); further: nearly all actives have a fitted effect of over 45% in size; further: potency means the concentration at half of the fitted maximal effect
# How it was run: as §2
# [6] = Quantitative High-Throughput drug screen in 47 multiple myeloma cell lines against the NCATS MIPE library collection: KMS12BM_JCRB cell viability assay (AID 1918971); further: potency means the concentration at half of the fitted maximal effect; nearly all actives have a fitted effect of over 35% in size
# How it was run: (§3)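 Relative luminescence from CellTiter-Glo served as the viability signal, referenced to DMSO-treated (100%) and cell-free medium (0%) controls. Treatment lasted 48 hours at 37C with 500 cells per well.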
# [7] = Quantitative High-Throughput drug screen in 47 multiple myeloma cell lines against the NCATS MIPE library collection: KMS27_JCRB cell viability assay (AID 1918970); further: nearly all actives have a fitted effect of over 30% in size; further: potency means the concentration at half of the fitted maximal effect
# How it was run: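 Luminescent ATP read-out (CellTiter-Glo, 5 min at room temperature) after 48 h compound exposure of 500 KMS27_JCRB cells per well; DMSO wells define full viability and media-only wells zero.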
# [8] = Quantitative High-Throughput drug screen in 47 multiple myeloma cell lines against the NCATS MIPE library collection: KMS21BM_JCRB cell viability assay (AID 1918974); conditions: ATP luminescence, 48 h; viability: at 45.8 µM (top of the series) unless noted; further: potency means the concentration at half of the fitted maximal effect
# How it was run: as §1
# [9] = Quantitative High-Throughput drug screen in 47 multiple myeloma cell lines against the NCATS MIPE library collection: KMS26_JCRB cell viability assay (AID 1918975); further: nearly all actives have a fitted effect of over 45% in size
# How it was run: as §3
smiles,measurement,setting,value
N#Cc1ccc(C(c2ccc(C#N)cc2)n2cncn2)cc1,Potency,[1],inactive
same,Potency,[2],inactive
same,Potency,[3],inactive
COc1cc2c(cc1OC)CN(CCc1ccc(NC(=O)c3cccc4c(=O)c5cccc(OC)c5[nH]c34)cc1)CC2,Potency,[4],20.9 µM (active)
N#CC[C@H](C1CCCC1)n1cc(-c2ncnc3[nH]ccc23)cn1,Potency,[5],inactive
same,Potency,[3],inactive
CC1(C)Cc2c(-c3ccccc3)c(-c3ccc(Cl)cc3)c(CC(=O)O)n2C1,Potency,[6],20.9 µM (active)
same,Potency,[5],20.9 µM (active)
O=C(C1CC1)N1CC[C@@H](Cn2c(-c3ccc(-c4ccc5occc5c4)cc3)nc3cnccc32)C1,Potency,[1],29.6 µM (active)
same,Potency,[3],inactive
O=C(Nc1ccc(F)c(C(F)(F)F)c1)Nc1nnc(-c2ccncc2)s1,Potency,[7],inactive
same,Potency,[8],inactive
same,Potency,[3],2.64 µM (active)
Cc1c(C)c2c(c(C)c1O)CCC(C)(COc1ccc(CC3SC(=O)NC3=O)cc1)O2 (stereo not drawn),Potency,[5],inactive
CCN(CC)CCCC(C)Nc1nc(C)cc(Nc2ccc3nc(C)cc(N)c3c2)n1 (stereo not drawn),Potency,[7],10.5 µM (active)
same,Potency,[3],16.6 µM (active)
Clc1ccc(Nc2nnc(Cc3ccncc3)c3ccccc23)cc1,Potency,[7],inactive
same,Potency,[1],inactive
same,Potency,[3],11.8 µM (active)
COc1ccc(CCN2CCN(CCCc3ccccc3)CC2)cc1OC,Potency,[8],3.32 µM (active)
same,Potency,[5],inactive
same,Potency,[3],inactive
Cc1cnc(Nc2ccc(OCCN3CCCC3)cc2)nc1Nc1cccc(S(=O)(=O)NC(C)(C)C)c1,Potency,[9],inactive
same,Potency,[3],inactive
Cc1cc2c(F)c(Oc3ncnn4cc(OC[C@@H](C)O)c(C)c34)ccc2[nH]1,Potency,[1],inactive
same,Potency,[4],2.09 µM (active)
same,Potency,[3],18.7 µM (active)
CC(C[N+](C)(C)C)OC(N)=O (stereo not drawn),Potency,[1],inactive
same,Potency,[9],inactive
same,Potency,[5],inactive
same,Potency,[3],inactive
CCCc1nn(C)c2c(=O)[nH]c(-c3cc(S(=O)(=O)N4CCN(C)CC4)ccc3OCC)nc12,Potency,[1],inactive
same,Potency,[2],18.7 µM (active)
